The list is not random: actives were taken first. Their share in the collection is about 0.99%.
Keap1 Nrf2 FP: disrupts human Keap1 binding to Nrf2 peptide | Keap1 Kelch-Nrf2 peptide fluorescence polarization, 1536-well | inhibition, % at 9.4 µM | Q14145 | 340,000 tested, 0.15% active; in the data active = inhibition above about 12%;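 also: human Keap1 Kelch domain with fluorescein labeled Nrf2 9mer peptide probe; higher means more block of Keap1 binding to Nrf2 peptide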
LANA-H2A inh: blocks KSHV LANA binding to histone H2A/H2B; Q9QR71; cell-free LANA-H2A/H2B peptide, fluorescence polarization; inhibition, % (concentration not given with the values); 320,000 tested, 0.6% active; in the data active = inhibition mostly above about 10%, no sharp cut-off; inactive = mostly below about 6.7%
Target sequence (Q9QR71 whole entry, looked up): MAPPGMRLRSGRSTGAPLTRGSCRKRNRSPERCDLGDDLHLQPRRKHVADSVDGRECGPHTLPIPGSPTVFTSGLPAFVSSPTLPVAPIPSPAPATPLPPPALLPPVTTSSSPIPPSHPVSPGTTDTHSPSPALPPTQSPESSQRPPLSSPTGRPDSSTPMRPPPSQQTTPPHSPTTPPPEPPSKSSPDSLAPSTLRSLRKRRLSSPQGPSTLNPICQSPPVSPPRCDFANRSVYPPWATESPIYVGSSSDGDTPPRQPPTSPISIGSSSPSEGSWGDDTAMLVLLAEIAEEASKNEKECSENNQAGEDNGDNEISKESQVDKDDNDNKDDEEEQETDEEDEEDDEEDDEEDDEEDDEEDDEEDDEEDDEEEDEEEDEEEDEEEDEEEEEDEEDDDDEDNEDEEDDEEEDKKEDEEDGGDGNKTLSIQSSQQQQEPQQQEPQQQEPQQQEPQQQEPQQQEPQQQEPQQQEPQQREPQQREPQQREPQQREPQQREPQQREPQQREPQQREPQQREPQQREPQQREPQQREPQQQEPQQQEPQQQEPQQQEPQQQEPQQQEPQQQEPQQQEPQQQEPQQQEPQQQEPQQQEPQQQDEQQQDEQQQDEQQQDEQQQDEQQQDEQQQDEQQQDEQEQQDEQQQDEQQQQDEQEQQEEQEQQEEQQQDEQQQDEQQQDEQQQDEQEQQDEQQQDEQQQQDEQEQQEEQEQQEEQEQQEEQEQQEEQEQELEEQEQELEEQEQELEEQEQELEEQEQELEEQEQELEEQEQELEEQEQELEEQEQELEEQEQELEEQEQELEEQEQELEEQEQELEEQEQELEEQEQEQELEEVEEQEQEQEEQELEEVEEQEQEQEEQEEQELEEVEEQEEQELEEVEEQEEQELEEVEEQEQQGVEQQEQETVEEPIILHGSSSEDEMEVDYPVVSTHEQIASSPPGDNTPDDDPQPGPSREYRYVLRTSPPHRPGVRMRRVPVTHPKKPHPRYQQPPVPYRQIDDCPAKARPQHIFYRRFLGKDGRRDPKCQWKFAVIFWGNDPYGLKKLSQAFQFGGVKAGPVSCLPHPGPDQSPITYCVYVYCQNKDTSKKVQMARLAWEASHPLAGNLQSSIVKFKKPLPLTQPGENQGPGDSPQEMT
LANA DNA inh: KSHV C-LANA DNA binding inhibition; inhibition, % at 9 µM; 340,000 tested, 0.078% active; MBP-C-LANA/FAM-LBS DNA binding, fluorescence polarization;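 active = highest replicate inhibition at or above 60% at 9 µM, even if other replicates fall short; inactive = all replicates below 60% inhibition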
cardiac RTF act: increases calcium sensitivity of human cardiac regulated thin filaments. IANBD-labeled TnC RTF fluorescence at EC20 calcium; 0% EC20 calcium, 100% full calcium. activation, % at 7.2 µM. 340,000 tested, 0.24% active. AID 493008;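 active = activation above the mean over all tested compounds plus 3 SD, cut at about 30% in these data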;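 also: rise in fluorescence read as greater calcium sensitivity of cardiac thin filaments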
Cardiac RTF inh: cardiac RTF calcium desensitization | P19429+P45379 | IANBD-labeled cardiac RTF, Ca2+ fluorescence | inhibition, % at 7.15 µM | 340,000 tested, 0.12% active;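 active = inhibition above the mean inhibition of all tested compounds plus 3 SD, cut at about 17% in these data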;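 also: assay run at fixed EC70 calcium of 1.6 mM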
Hits are given with their value; - = inactive; ? = inconclusive; . = no result shown; + = active, no number; ! = not confirmed by another sample.

SMILES	Keap1 Nrf2 FP	LANA-H2A inh	LANA DNA inh	cardiac RTF act	Cardiac RTF inh
Cc1ccc(-c2ccc(/C=C(\C#N)C(=O)Nc3cc(C)nn3-c3ccccc3)o2)cc1	.	23.4	.	.	.
C[C@]12CC[C@@H]3c4cc(O)c(O)cc4CC[C@H]3[C@@H]1CC[C@@H]2O	-	29	-	-	-
CC(C)OC(=O)c1ccc(COC(=O)c2cnccn2)cc1	-	-	-	-	-
O=C(Cc1ccccc1[N+](=O)[O-])NCCCN1CCOCC1	-	+	-	-	-
O=S(=O)(c1ccc(Cl)cc1)c1cnc2ccccc2n1	-	-	-	-	-
O=[N+]([O-])c1ccc2[nH]c(O)c(N=Nc3ccc(F)cc3)c2c1	-	-	-	-	-
Cc1ccc(NC(=O)C(C)OC(=O)COc2cccc(C(F)(F)F)c2)cc1 (stereo unspecified)	-	19	-	-	-
CO[C@H]1C=CO[C@@]2(C)Oc3c(C)c(O)c4c(O)c(c(C=NN5CCN(C)CC5)c(O)c4c3C2=O)NC(=O)C(C)=CC=C[C@H](C)[C@H](O)[C@@H](C)[C@@H](O)[C@@H](C)[C@H](OC(C)=O)[C@@H]1C	-	48.8!	-	-	-
CCOCC(=O)Nc1cc([N+](=O)[O-])ccc1OC	-	22.4	-	-	-
C[n+]1ccc(/C=C/c2c[nH]c3ccc(F)cc23)cc1	-	-	-	101.5	-
Cc1cc(NC(=O)C2CC(=O)N(c3cccc(Cl)c3)C2)no1 (stereo unspecified)	-	11	-	-	-
Cc1ccc(C)c(S(=O)(=O)/N=C2\C=C(NS(=O)(=O)c3ccccc3)C(=O)c3ccccc32)c1	-	30.6	-	-	-
COC(=O)c1ccc(NC2CC(=O)N(c3ccccc3C)C2=O)cc1 (stereo unspecified)	-	-	-	-	-
Cc1nn(-c2ccccc2)c(N)c1N=Nc1cccnc1	-	-	-	-	-
COc1ccc(S(=O)(=O)N2CCC(C(=O)N[C@H](C(=O)NCc3ccncc3)C(C)C)CC2)cc1	-	-	-	-	-
CCOC(=O)CCSc1nc(-c2ccc3c(c2)OCO3)cc(C(F)(F)F)c1C#N	-	-	-	-	-
Cc1cccn2c(CNCCc3ccccn3)c(C(=O)N3CCOCC3)nc12	-	29	-	-	-
Cc1cc(C)cc(S(=O)(=O)c2cnc3ccccc3n2)c1	-	13.8	-	-	-
O=C(CCc1nc(-c2ccccc2)no1)NCc1ccccc1CN1CCOCC1	-	26.5	-	-	-
CN(C)CCNC(=O)C(=O)Nc1cc2c3c(c1)CCN3C(=O)CC2	-	17.3	-	-	-
CCOC(=O)/C(C#N)=C\c1ccc(N2CCN(C/C=C/c3ccccc3)CC2)cc1	-	-	-	75.7	-
O=C(CCn1c(=S)oc2ccccc21)Nc1cccc(F)c1	-	129.3	-	-	-
Cc1ccc(S(=O)(=O)c2nnn3c2nc(NCCCN2CCCC2=O)c2ccccc23)cc1C	-	-	-	-	-
COc1ccc(-c2csc(NC(=O)CSc3nc(C)cs3)n2)cc1	-	-	-	-	-
CCc1ccc(-c2nc(SCC(=O)c3c(N)n(C)c(=O)n(C)c3=O)n[nH]2)cc1	-	-	-	-	-
SMILES	Keap1 Nrf2 FP	LANA-H2A inh	LANA DNA inh	cardiac RTF act	Cardiac RTF inh
O=C(CSc1nc2ccccc2c(=O)n1-c1ccccc1Cl)NC1CCS(=O)(=O)C1 (stereo unspecified)	-	-	-	-	-
COc1ccccc1N1CCN(C2CCCN(C(=O)CCC(=O)N(C)C)C2)CC1 (stereo unspecified)	-	-	-	-	-
Cc1ccc(S(=O)(=O)N2CCC(C(=O)NCCCN3CCCCCC3)CC2)cc1	-	-	-	-	-
O=C(NC(CO)C(O)c1ccc([N+](=O)[O-])cc1)C(Cl)Cl (stereo unspecified)	-	-	-	-	-
NC(=O)CN1C(=O)NC2(CCCc3ccccc32)C1=O (stereo unspecified)	-	-	-	-	-
O=C(Nc1ccc(-n2cnnn2)cc1)C1CCCCC1	-	13	-	-	-
Cc1cc(C)c(S(=O)(=O)NC2CCN(Cc3ccccc3)CC2)c(C)c1	-	-	-	-	-
CCOC(=O)C1CCN(C(=O)/C=C/c2ccc3c(c2)OCO3)CC1	-	-	-	-	-
CN1C(=O)C(C)(C)c2cc(S(=O)(=O)NCC3CCC(C(=O)NC4CCCCC4)CC3)ccc21 (stereo unspecified)	-	-	-	-	-
COCCOc1nc2c(c(=O)n(C)c(=O)n2C)n1CCc1ccccc1	-	11	-	-	-
O=C1c2ccccc2C(Nc2ccc(-c3nc4ccccc4[nH]3)cc2)N1Cc1ccco1 (stereo unspecified)	-	-	-	-	-
CC(Sc1nnnn1C1CC1)C(=O)Nc1cccc(S(=O)(=O)N2CCOCC2)c1 (stereo unspecified)	-	.	-	-	-
Cc1cc(S(=O)(=O)NC2CCN(Cc3ccccc3)CC2)c(C)cc1Cl	-	-	82.2	-	-
COc1ccc(OC)c(NC(=O)CCn2cccc2)c1	-	-	-	-	-
COc1ccc(NC(=O)CSc2nn3c(=O)c(C)nnc3s2)cc1	-	28	-	-	-
O=C(Cn1cc(CNC(=O)C2CCCCC2)nn1)Nc1cc(C(F)(F)F)ccc1Cl	-	-	-	-	-
C=CCN1C(=O)/C(=C/C=C2/N(CC)c3ccc(S(=O)(=O)N(C)C)cc3N2CC)SC1=S	-	-	-	429	-
C#C[C@]1(O)CCC2C3CCC4=Cc5oncc5CC4(C)C3CCC21C (stereo partly specified)	-	13	-	-	-
O=C(COC(=O)c1nc(Cl)ccc1Cl)NC1CCS(=O)(=O)C1 (stereo unspecified)	-	-	-	-	-
COc1ccc2c(c1)O/C(=C\c1ccco1)C2=O	-	-	-	-	-
CCCCCn1nc(-c2ccccc2)c2nc3ccccc3nc21	-	29.9	93.7	-	-
COc1ccc(N2C(=O)c3ccc(C(=O)Nc4ccccc4O)cc3C2=O)cc1	-	15	-	-	-
N#C/C(=C\c1ccc(O)cc1)c1nc2ccccc2o1	?	-	-	-	-
COc1ccc(C2C(C(C)=O)=C(C)N=c3s/c(=C\c4cc(C)n(C)c4C)c(=O)n32)c(OC)c1 (stereo unspecified)	-	-	-	110.0	-
O=C(N/N=C/c1sc2ccccc2c1O)c1cccc2ccccc12	-	+	-	-	-
SMILES	Keap1 Nrf2 FP	LANA-H2A inh	LANA DNA inh	cardiac RTF act	Cardiac RTF inh
Cc1cc(C)cc(N2CC(C(=O)Nc3cc(C)on3)CC2=O)c1 (stereo unspecified)	-	-	-	-	-
O=C(C1CC(=O)N(c2ccc(F)cc2)C1)N1CCN(c2ccc(F)cc2)CC1 (stereo unspecified)	-	-	-	-	-
Cc1ccn(CCC(=O)N2CCCC(CCC(=O)NCc3ccc(F)c(F)c3)C2)n1 (stereo unspecified)	-	-	-	-	-
O=C(Nc1ccccc1F)C(=Cc1sc(N2CCOCC2)nc1-c1ccccc1)C(=O)Nc1ccccc1F	-	-	-	30.4	-
COc1ccc(OC)c(N(CC(=O)NCCc2ccc(OC)c(OC)c2)S(=O)(=O)c2ccccc2)c1	-	-	-	-	-
CCN(CC)c1ccc(/C=C(\C#N)C(=O)c2ccc(Br)cc2)cc1	-	-	-	559	-
O=C1CNC(=S)N1CCCc1ccccc1	-	-	-	-	-
